Data as given in the supplement of paper PMC10849652.
About 7,900 targets were measured; listed, in parts, are those with a hit and a random draw of the rest. About 0.6% of all pairs of compound and target were hits.

Compound: CCCS(=O)(=O)Nc1ccc(F)c(C(=O)c2c[nH]c3ncc(-c4ccc(Cl)cc4)cc23)c1F [vemurafenib]
Assay: log2 fold change, soluble protein after heating vs DMSO (PISA); higher = thermal stabilisation; K562 cells, 10 uM, 30 min; active = over 0.2 and 3.5 SD of the protein, either way, in both replicates (recomputed)
Outline: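 Values are thermal stability changes relative to control samples and are taken from duplicates. They are stated as log2 fold changes. Before quantification by TMTpro 16plex LC-MS/MS with equalised channel sums, K562 cells at 2×10^6 cells/mL were treated with 10 μM compound for 30 min, heated in aliquots for 3 min across 48°C-58°C, pooled, extracted in PBS with 0.5% NP-40 at 4°C, and centrifuged at 21,000xg for 90 min to give the soluble supernatant.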

Sequence of UniProt P51946 (P51946 whole entry, looked up): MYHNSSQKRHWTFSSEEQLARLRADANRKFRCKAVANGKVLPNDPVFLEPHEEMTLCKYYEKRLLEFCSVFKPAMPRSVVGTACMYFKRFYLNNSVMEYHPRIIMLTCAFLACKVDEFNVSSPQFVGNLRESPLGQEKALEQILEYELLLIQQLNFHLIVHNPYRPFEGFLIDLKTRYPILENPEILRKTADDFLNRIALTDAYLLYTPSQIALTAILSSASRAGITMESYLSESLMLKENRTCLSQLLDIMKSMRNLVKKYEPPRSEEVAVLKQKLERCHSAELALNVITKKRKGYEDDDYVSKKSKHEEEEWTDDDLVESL
Sequence of UniProt Q5T5Y3 (Q5T5Y3 whole entry, looked up): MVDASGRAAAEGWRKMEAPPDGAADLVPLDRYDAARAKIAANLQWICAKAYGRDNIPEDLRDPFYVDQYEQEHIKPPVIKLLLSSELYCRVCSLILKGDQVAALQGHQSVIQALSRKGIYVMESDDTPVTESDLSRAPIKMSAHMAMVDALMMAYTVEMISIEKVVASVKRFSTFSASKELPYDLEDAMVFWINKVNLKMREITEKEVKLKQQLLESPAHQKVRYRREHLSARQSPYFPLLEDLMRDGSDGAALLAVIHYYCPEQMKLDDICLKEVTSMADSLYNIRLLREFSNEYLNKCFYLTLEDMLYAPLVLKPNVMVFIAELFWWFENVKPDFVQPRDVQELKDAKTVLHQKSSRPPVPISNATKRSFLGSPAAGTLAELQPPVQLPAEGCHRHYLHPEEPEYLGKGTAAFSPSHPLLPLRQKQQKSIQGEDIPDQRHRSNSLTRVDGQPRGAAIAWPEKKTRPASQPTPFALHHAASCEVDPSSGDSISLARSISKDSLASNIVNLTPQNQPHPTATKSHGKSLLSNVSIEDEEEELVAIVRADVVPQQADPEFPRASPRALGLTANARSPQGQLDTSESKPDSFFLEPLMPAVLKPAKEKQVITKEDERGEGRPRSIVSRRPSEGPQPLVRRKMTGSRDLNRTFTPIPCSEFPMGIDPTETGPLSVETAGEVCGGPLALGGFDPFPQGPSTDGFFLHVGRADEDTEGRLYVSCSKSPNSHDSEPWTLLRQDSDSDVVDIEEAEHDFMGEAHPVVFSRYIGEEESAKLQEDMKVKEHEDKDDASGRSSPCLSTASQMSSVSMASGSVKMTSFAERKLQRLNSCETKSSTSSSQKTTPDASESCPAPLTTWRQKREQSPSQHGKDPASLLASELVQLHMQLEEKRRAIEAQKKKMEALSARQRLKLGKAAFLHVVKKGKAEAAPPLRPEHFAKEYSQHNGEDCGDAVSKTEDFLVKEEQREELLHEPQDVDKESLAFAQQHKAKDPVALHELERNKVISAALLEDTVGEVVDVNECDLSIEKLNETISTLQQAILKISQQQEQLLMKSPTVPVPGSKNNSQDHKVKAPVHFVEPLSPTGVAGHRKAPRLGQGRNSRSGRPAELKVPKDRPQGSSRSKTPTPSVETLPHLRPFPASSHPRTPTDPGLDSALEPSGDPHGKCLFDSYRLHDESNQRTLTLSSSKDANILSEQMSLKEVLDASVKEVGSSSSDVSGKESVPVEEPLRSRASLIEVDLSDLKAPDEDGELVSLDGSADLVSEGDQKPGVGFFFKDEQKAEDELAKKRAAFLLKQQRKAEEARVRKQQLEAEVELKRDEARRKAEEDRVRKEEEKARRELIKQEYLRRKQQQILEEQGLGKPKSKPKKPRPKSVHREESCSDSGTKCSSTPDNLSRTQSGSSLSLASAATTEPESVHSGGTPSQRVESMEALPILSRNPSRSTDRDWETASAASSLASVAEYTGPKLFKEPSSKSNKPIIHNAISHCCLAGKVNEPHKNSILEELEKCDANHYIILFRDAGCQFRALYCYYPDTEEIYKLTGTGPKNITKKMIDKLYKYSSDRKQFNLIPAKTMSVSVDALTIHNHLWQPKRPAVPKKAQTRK
Sequence of UniProt P19397 (P19397 whole entry, looked up): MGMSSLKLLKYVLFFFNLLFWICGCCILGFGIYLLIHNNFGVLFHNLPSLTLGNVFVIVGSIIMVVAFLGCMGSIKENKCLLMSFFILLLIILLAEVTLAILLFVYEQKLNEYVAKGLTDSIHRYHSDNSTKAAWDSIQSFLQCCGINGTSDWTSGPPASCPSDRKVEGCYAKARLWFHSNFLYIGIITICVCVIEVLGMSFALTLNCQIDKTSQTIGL
Sequence of UniProt Q14839 (Q14839 whole entry, looked up): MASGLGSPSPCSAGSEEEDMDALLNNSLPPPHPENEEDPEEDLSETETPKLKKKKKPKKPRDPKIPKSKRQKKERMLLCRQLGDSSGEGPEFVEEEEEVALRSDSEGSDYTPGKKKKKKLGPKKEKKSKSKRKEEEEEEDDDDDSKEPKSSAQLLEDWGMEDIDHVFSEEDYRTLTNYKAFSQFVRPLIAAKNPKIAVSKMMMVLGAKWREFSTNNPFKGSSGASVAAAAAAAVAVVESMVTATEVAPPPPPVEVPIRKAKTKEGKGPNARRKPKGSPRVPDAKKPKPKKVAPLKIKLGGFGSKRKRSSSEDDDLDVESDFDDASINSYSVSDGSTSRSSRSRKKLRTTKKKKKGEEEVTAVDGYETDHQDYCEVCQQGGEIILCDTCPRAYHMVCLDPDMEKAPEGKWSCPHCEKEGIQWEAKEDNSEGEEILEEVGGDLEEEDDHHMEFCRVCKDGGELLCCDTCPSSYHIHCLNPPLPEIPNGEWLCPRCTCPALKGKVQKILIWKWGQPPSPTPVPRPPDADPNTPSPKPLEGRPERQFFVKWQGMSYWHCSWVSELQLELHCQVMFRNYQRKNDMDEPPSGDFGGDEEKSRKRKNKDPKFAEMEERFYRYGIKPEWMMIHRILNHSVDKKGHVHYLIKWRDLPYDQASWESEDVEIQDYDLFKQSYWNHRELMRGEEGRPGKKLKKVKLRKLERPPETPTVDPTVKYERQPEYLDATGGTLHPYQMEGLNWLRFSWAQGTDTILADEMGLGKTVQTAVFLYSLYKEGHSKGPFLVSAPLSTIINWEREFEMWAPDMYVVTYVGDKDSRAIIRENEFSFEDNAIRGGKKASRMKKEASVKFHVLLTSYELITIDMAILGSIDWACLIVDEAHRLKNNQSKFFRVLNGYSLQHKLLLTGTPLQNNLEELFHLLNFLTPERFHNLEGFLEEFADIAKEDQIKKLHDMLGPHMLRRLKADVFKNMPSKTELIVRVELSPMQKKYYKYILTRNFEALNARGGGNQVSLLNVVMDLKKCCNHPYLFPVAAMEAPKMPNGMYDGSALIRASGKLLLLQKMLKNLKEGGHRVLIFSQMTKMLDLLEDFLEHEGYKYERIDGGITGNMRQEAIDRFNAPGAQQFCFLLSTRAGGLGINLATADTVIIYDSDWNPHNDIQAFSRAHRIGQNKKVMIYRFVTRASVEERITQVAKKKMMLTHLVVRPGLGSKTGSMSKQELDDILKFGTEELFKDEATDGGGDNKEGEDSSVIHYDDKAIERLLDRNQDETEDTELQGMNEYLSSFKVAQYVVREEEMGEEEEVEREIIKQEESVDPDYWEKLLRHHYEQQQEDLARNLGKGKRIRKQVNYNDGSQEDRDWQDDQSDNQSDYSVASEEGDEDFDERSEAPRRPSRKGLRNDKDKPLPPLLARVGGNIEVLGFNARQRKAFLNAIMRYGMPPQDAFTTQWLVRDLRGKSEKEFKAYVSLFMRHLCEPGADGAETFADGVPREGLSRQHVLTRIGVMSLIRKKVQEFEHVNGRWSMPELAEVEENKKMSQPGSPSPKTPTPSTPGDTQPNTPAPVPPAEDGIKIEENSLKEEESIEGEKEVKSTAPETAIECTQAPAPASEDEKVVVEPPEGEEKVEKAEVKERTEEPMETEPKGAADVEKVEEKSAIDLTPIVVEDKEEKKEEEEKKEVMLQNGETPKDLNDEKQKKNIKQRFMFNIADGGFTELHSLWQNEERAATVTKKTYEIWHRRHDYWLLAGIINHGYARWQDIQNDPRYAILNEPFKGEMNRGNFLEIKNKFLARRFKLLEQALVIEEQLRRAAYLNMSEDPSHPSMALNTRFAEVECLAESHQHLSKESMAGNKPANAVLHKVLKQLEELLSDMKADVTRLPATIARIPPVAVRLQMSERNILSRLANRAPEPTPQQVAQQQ
Sequence of UniProt P35219 (P35219 whole entry, looked up): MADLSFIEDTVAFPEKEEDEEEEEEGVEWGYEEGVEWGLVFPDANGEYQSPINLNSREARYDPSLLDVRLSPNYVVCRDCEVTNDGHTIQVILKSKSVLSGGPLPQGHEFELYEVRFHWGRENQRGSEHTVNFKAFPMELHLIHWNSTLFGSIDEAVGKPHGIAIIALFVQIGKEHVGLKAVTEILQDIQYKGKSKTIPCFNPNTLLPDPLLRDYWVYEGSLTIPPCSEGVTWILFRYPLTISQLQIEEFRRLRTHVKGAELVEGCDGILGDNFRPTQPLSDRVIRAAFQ
Sequence of UniProt Q16740 (Q16740 whole entry, looked up): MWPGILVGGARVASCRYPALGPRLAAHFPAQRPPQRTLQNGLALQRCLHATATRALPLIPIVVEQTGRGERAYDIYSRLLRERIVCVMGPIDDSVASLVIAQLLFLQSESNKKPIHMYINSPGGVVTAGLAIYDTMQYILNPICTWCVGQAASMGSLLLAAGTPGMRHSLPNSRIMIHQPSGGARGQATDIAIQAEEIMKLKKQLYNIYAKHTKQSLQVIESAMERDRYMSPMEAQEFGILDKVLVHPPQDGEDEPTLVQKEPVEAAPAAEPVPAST
Sequence of UniProt Q86X83 (Q86X83 whole entry, looked up): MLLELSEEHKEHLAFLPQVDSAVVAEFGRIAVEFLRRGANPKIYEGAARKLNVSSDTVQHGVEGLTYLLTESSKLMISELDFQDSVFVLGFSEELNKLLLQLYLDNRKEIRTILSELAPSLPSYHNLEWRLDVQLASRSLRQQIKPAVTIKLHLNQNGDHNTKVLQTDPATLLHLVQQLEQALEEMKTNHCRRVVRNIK
Sequence of UniProt O15182 (O15182 whole entry, looked up): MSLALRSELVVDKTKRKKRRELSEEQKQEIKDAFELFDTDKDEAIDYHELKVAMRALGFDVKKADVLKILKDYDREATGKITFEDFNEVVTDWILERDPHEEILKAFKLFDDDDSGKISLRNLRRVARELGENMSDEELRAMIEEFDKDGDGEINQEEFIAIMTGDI

log2 fold change, inactive:
CLCN7 (UniProt P51798) 0.001
CCZ1 (UniProt P86791) 0.024
C1D (UniProt Q13901) -0.046
CNOT7 (UniProt Q9UIV1) -0.068
CDC42BPA isoform 6 (UniProt Q5VT25) 0.004
COMMD1 (UniProt Q8N668) -0.038
CETN3 (UniProt O15182) -0.056
C4orf33 (UniProt Q8N1A6) -0.01
CDK9 isoform 2 (UniProt P50750) -0.052
CDC25B isoform 4 (UniProt P30305) 0.054
CHEK1 (UniProt O14757) 0.017
CD53 (UniProt P19397) -0.035
CRTC2 (UniProt Q53ET0) 0.039
CDK4 (UniProt P11802) -0.161
CNOT1 (UniProt A5YKK6) 0.044
CPSF1 (UniProt Q10570) -0.115
CLUH, A0A494C0R8 -0.121
CEPT1 (UniProt Q9Y6K0) 0.123
CELF2 isoform 3 (UniProt O95319) 0.065
CDC42SE1 (UniProt Q9NRR8) -0.007
CASP3 (UniProt P42574) -0.009
CDK12 (UniProt Q9NYV4) -0.047
COQ9 (UniProt O75208) 0.041
COMMD2 (UniProt Q86X83) 0.023
CDK6 (UniProt Q00534) 0.002
CA8 (UniProt P35219) 0.004
CA1 (UniProt P00915) 0.048
CLSPN (UniProt Q9HAW4) 0.041
CCNH (UniProt P51946) 0.003
CLPP (UniProt Q16740) 0.015
CHD4 isoform 2 (UniProt Q14839) 0.068
CAMSAP1 isoform 3 (UniProt Q5T5Y3) -0.274
CCDC57 (UniProt Q2TAC2) 0
CHST11 (UniProt Q9NPF2) 0.027
CRLF3 (UniProt Q8IUI8) 0.057
CAD (UniProt P27708) -0.041
